The text below walks through data of PubChem BioAssay (NCI).

Each structure is given as a SMILES string. This is part of a sample that, as a whole, favours compounds with a hit. Of some 83,000 tested, about 20% had one in any assay.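 Growth was measured after 48 h exposure to one concentration of compound in 96-well plates. Values under 10 count as active.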 A number with no mark means an inactive call. Activity calls are given as the source filed them.

What all share (experiment): NCI-60 one-dose screen, 48 h (100 = growth as untreated, 0 = no growth, -100 = all killed)
One assay relates to HCT-15 colon. The following applies: 10 µM unless noted.
The next assay has as its system HT29 colon. The note with it: 10 µM unless noted.
The next assay deals with SNB-75 CNS. The following applies: 10 µM unless noted.
A further assay concerns SNB-19 CNS. The following applies: 10 µM unless noted.
A further assay has as its system U251 CNS. The following applies: 10 µM unless noted.
The test system of the next assay is PC-3 prostate. The note with it: 10 µM unless noted.
A further assay has as its system SK-MEL-5 melanoma. The following applies: 10 µM unless noted.
The subject of another assay is UACC-62 melanoma. The following applies: 10 µM unless noted.
The next assay relates to LOX IMVI melanoma. The following applies: 10 µM unless noted.
The next assay relates to SK-MEL-28 melanoma. The note with it: 10 µM unless noted.
The next assay concerns SK-MEL-2 melanoma. The following applies: 10 µM unless noted.
The next assay has as its system EKVX NSCLC. The note with it: 10 µM unless noted.
For the next assay, the system named is SN12C renal. The following applies: 10 µM unless noted.
For another assay, the system named is UO-31 renal. The note with it: 10 µM unless noted.
The next assay concerns TK-10 renal. The following applies: 10 µM unless noted.
A further assay deals with ACHN renal. The note with it: 10 µM unless noted.
The subject of the next assay is CAKI-1 renal. The note with it: 10 µM.
In the next assay the test system is A498 renal. The note with it: 10 µM unless noted.
Another assay concerns CCRF-CEM leukemia. The following applies: 10 µM unless noted.
The test system of a further assay is MOLT-4 leukemia. The note with it: 10 µM unless noted.

Regarding `Cc1ccc(-c2cc(-c3ccc(N(C)C)cc3)n3c(n2)nc2ccccc23)cc1`, the growth with HCT-15 colon is 56.6%; in the assay with HT29 colon, 65.8%; with SNB-75 CNS it was 94%; with SNB-19 CNS it was 50.2%; with U251 CNS, 56.7%; in the assay with PC-3 prostate it was 47.8%. Besides, the growth in the assay on SK-MEL-5 melanoma was -37.6% (active); with UACC-62 melanoma it was 35%; in the assay with LOX IMVI melanoma it was 83.5%; with SK-MEL-28 melanoma, 52.9%; in the assay with SK-MEL-2 melanoma, 16%; in the assay with EKVX NSCLC, 57.9%. Also, the growth in the assay on SN12C renal was 62.8%; in the assay on UO-31 renal, 41.8%; in the assay with TK-10 renal it was 61.1%; with ACHN renal, 49.3%; with CAKI-1 renal, 59.3%; in the assay with A498 renal, 15.6%. Also, the growth in the assay on CCRF-CEM leukemia was 54.8%; in the assay with MOLT-4 leukemia it was 38.9%.

With `Cc1cc(C(=O)Nc2ccc(SC#N)cc2)c(C)o1`, the growth is 82.1% with HCT-15 colon; 106% in the assay on HT29 colon; 104% in the assay on SNB-75 CNS; 90.7% in the assay on SNB-19 CNS; 76% in the assay on U251 CNS; 73.9% in the assay with PC-3 prostate. Also, the growth in the assay with SK-MEL-5 melanoma was 99.6%; in the assay with UACC-62 melanoma, 93.1%; with LOX IMVI melanoma it was -41.2% (active); in the assay on SK-MEL-28 melanoma, 104%; with SK-MEL-2 melanoma, 110%; in the assay on EKVX NSCLC it was 90.4%. The growth with SN12C renal was 70.6%; in the assay with UO-31 renal it was 49.3%; in the assay with TK-10 renal, 101%; in the assay on ACHN renal it was 100%; in the assay on CAKI-1 renal, 81.7%; in the assay with A498 renal it was 94.4%. Further, the growth with CCRF-CEM leukemia is 28.8%; with MOLT-4 leukemia, 29.7%.

Take `C#CCOc1ccc(/C=N/Nc2nc(-c3cc4cc(Br)cc(Br)c4oc3=O)cs2)cc1`: the growth with HCT-15 colon was 95.2%; in the assay on HT29 colon, 104%; in the assay on SNB-75 CNS, 90.3%; in the assay with SNB-19 CNS, 104%; with U251 CNS it was 96.2%; with PC-3 prostate, 88.1%. Also, the growth with SK-MEL-5 melanoma was 98.5%; in the assay on UACC-62 melanoma it was 88.1%; in the assay with LOX IMVI melanoma it was 102%; with SK-MEL-28 melanoma, 106%; with SK-MEL-2 melanoma it was 109%; with EKVX NSCLC, 92.2%. Further, the growth with SN12C renal was 92.1%; in the assay with UO-31 renal, 88.5%; in the assay with TK-10 renal, 142%; in the assay with ACHN renal, 98.8%; in the assay on CAKI-1 renal, 88.1%; with A498 renal it was 85.4%. Besides, the values for the growth with CCRF-CEM leukemia and with MOLT-4 leukemia were 94.4% and 62.8%, respectively.

Take `O=C1[C@@H]2Cc3c([nH]c4ccccc34)[C@H](c3c(Cl)cccc3Cl)N2C(=O)CN1C1CCN(Cc2ccccc2)CC1`: the growth with HCT-15 colon is -25.7% (active); in the assay with HT29 colon it was 2.12% (active); in the assay on SNB-75 CNS, 62%; in the assay with SNB-19 CNS, 61.8%; in the assay on U251 CNS, 38.9%; in the assay with PC-3 prostate, 41.8%. The growth is 45.2% in the assay with SK-MEL-5 melanoma; 90.2% with UACC-62 melanoma; -80% (active) in the assay on LOX IMVI melanoma; 14.6% in the assay with SK-MEL-28 melanoma; 85.7% in the assay on SK-MEL-2 melanoma; 53.6% with EKVX NSCLC. Besides, the growth in the assay on SN12C renal is 15.5%; in the assay on UO-31 renal, 14%; in the assay on TK-10 renal, 89.2%; in the assay with ACHN renal, 43.5%; with CAKI-1 renal it was 74.3%; with A498 renal, 66.3%. Further, the growth with CCRF-CEM leukemia is 3.54% (active); in the assay with MOLT-4 leukemia, 12.8%.

Regarding `CCn1c2ccc(/C=N/OCCCN(C)C)cc2c2cc(/C=N/OCCCN(C)C)ccc21`, the growth in the assay with HCT-15 colon was -13% (active); in the assay with HT29 colon it was -58.8% (active); in the assay with SNB-75 CNS, 82.8%; with SNB-19 CNS it was 59.3%; in the assay with U251 CNS, -30.9% (active); in the assay on PC-3 prostate it was 32.4%. Besides, the growth is -95.6% (active) with SK-MEL-5 melanoma; 10.6% with UACC-62 melanoma; -91.8% (active) with LOX IMVI melanoma; -33.8% (active) in the assay on SK-MEL-28 melanoma; 125% with SK-MEL-2 melanoma; 48.6% in the assay with EKVX NSCLC. Besides, the growth was 63.6% in the assay with SN12C renal; -90.4% (active) in the assay on UO-31 renal; 132% in the assay with TK-10 renal; -15.5% (active) in the assay on ACHN renal; -16.5% (active) in the assay with CAKI-1 renal; 54.1% in the assay with A498 renal. For the same compound, the growth in the assay with CCRF-CEM leukemia was 9.36% (active); in the assay on MOLT-4 leukemia it was 0.746% (active).

Take `O=C1c2c(c3c4cc(O)ccc4oc3c3[nH]c4ccccc4c23)C(=O)N1O`: the growth is 15.2% in the assay on HCT-15 colon; -64.6% (active) in the assay with HT29 colon; -8.52% (active) with SNB-75 CNS; 16.4% in the assay with SNB-19 CNS; -3.58% (active) with U251 CNS; 12.8% in the assay on PC-3 prostate. The growth with SK-MEL-5 melanoma is -76.1% (active); in the assay on UACC-62 melanoma it was -53.6% (active); in the assay on LOX IMVI melanoma, -67.8% (active); with SK-MEL-28 melanoma, 19.4%; in the assay with SK-MEL-2 melanoma, -71.6% (active); in the assay with EKVX NSCLC, 66.6%. Further, the growth is 17.1% with SN12C renal; -40.1% (active) in the assay on UO-31 renal; 31.1% in the assay with TK-10 renal; -5.43% (active) with ACHN renal; -16.5% (active) with CAKI-1 renal; -9.95% (active) with A498 renal. In addition, the growth is 1.62% (active) in the assay on CCRF-CEM leukemia and 4.76% (active) in the assay on MOLT-4 leukemia.

With `O=C(NNc1nc2cc(F)c(F)cc2n2cccc12)c1cccnn1`, the growth in the assay with HCT-15 colon is 29.1%; in the assay with HT29 colon, 29.5%; in the assay with SNB-75 CNS it was 33.7%; in the assay on SNB-19 CNS, 22.6%; with U251 CNS it was 14.8%; in the assay with PC-3 prostate, 33.7%. Moreover, the growth in the assay with SK-MEL-5 melanoma is -36.8% (active); in the assay on UACC-62 melanoma, 10.5%; in the assay with LOX IMVI melanoma it was 3.83% (active); with SK-MEL-28 melanoma, 27.3%; in the assay with SK-MEL-2 melanoma, 19.3%; in the assay on EKVX NSCLC, 7.06% (active). Also, the growth in the assay on SN12C renal was 15.8%; with UO-31 renal it was 13.3%; with TK-10 renal it was 39.5%; in the assay on ACHN renal, 10.2%; with CAKI-1 renal, 11.8%; in the assay with A498 renal, 14.2%. For the same compound, the growth in the assay with CCRF-CEM leukemia was 7.8% (active); in the assay with MOLT-4 leukemia, 7.86% (active).
